Screening results: PubChem, several laboratories
Shown are actives, neighbours in structure and some others; about 2.3% of the full set was active somewhere.
Gli-Sufu block: antagonists of Gli-Sufu signaling; inhibition, % at 5 µM; 340,000 tested, 0.74% active; Sufu-KO-LIGHT fibroblasts, Gli luciferase reporter luminescence;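 active = inhibition above about 55%, limit read from the data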
Jurkat NFkB inh: inhibitors of the PMA/ionomycin-induced NF-kB reporter in Jurkat cells. PMA/ionomycin-induced NF-kB luciferase reporter, luminescence. inhibition, % at 4 µM. 330,000 tested, 0.53% active; in the data active = inhibition above about 50%
TRPM1 prom inh: reduces MITF-dependent TRPM1 promoter luciferase signal | SK-MEL-5 TRPM1 promoter luciferase, 24 h | inhibition, % at 12.5 µM | 330,000 tested, 0.83% active;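 active = mean inhibition across replicates of 60% or more, whatever share of single replicates reaches that level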
Shn3 3UTR inh: reduces Shn3 3'UTR luciferase signal in osteoblasts; inhibition, % at 12.5 µM; 360,000 tested, 0.52% active; Clone20 osteoblast Shn3 3'UTR firefly luciferase, 24 h;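 active = mean inhibition of at least 75% with every replicate also reaching 75%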
LMP1 NFkB inh: reduces LMP1-driven NF-kappaB luciferase signal; LMP1-induced NF-kappaB luciferase reporter cells, luminescence; inhibition, % at 12.5 µM; 350,000 tested, 0.69% active; in the data active = inhibition above about 41%
697 NFkB inh: inhibitors of the PMA/ionomycin-induced NF-kB reporter in 697 B cells. 697 B-cell NF-kB luciferase reporter, 16 h. inhibition, % at 4 µM. 330,000 tested, 0.33% active. AID 435022; in the data active = inhibition above about 35%
Jurkat NFkB conf: lowers PMA/ionomycin-induced NF-kB signal in Jurkat cells | Jurkat NF-kB luciferase, 16 h | shares compounds with Jurkat NFkB inh | 2,700 tested, 27% active | inhibition, % at 4 µM;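 active = inhibition reaching about 45% at 4 µM in either replicate, limit read from the data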
Of the large screens only hits and unclear results are named; the others gave an inactive call (follow-up assays come after a bar, where shown).

O=C(NCc1cccnc1)c1ccc(COc2ccc3c(c2)CCC3)o1	none
COc1ccc(NC(=S)N/C(=N/CS(=O)(=O)c2ccccc2)c2ccccc2)cc1	none | Jurkat NFkB conf inactive
O=S(=O)(/N=C(/Nc1nc2ccccc2s1)c1ccccc1)c1ccccc1	none | Jurkat NFkB conf inactive
C=CCNC(=S)N/N=C(\C)c1ccccn1	Gli-Sufu block 83.7, Jurkat NFkB inh 78.3, Shn3 3UTR inh 91.5, LMP1 NFkB inh 79.6 | Jurkat NFkB conf 51.2
CCOC(=O)/C=C/c1ccc2oc3ccccc3c(=O)c2c1	none | Jurkat NFkB conf inactive
Cc1ccc2c(c1)Oc1ccc(NC(=O)CCl)cc1C(=O)N2	Jurkat NFkB inh 64, TRPM1 prom inh 91 | Jurkat NFkB conf 51
CCC(C)(C)NC(=O)C1CCN(S(=O)(=O)c2cccs2)CC1	none
Cc1ccc(S(=O)(=O)N2CCCCC2CCNC(=O)C(=O)NC2CC2)cc1 (stereo not drawn)	none
CCOC(=O)N1CCN(CCC(=O)Nc2ccc(F)c(F)c2)CC1	none
COc1nc(=O)n(C2CCCO2)cc1C (stereo not drawn)	none (no result: Jurkat NFkB inh, 697 NFkB inh)
COc1ccc(CCNc2cc(N3CCN(C(=O)c4ccc(C)cc4)CC3)ccc2[N+](=O)[O-])cc1OC	Jurkat NFkB inh 75 (no result: Gli-Sufu block, TRPM1 prom inh, Shn3 3UTR inh, LMP1 NFkB inh) | Jurkat NFkB conf 67
CC(C)(C)OC(=O)CNC(=O)c1[nH]cnc1C(=O)NCCCCCNC(=O)OC(C)(C)C	none
COc1cc(NS(=O)(=O)c2ccc(NC(=O)CN3C(=O)c4ccccc4C3=O)cc2)nc(OC)n1	none
Cc1ccc(C(=O)c2sc3nsc(C)c3c2N)cc1	none | Jurkat NFkB conf inactive
NC(=O)c1cc(S(=O)(=O)Nc2ccccc2)cs1	none
COc1cc(/C=N/NS(=O)(=O)c2ccc(C)cc2)ccc1OCc1cccc(C(=O)O)c1	Jurkat NFkB inh 61.7, TRPM1 prom inh 77.7, LMP1 NFkB inh 73.2 | Jurkat NFkB conf inactive
O=C(NC(=S)Nc1ccccc1N1CCCC1)c1ccco1	none (no result: Shn3 3UTR inh)
CC1CCc2cc(F)cc3c(O)c(C(=O)NCCN(C)C)c(=O)n1c23 (stereo not drawn)	none
COCCCN1C2=C(C(=O)CC(C)(C)C2)C(c2ccc(OC)c(OC)c2)C2=C1CC(C)(C)CC2=O	none
COc1ccc(COc2cc(-c3cccc(OC)c3)nc3ccc(N)cc23)cc1	Jurkat NFkB inh 52 | Jurkat NFkB conf inactive
Cc1csc(NC(=O)c2oc3ccccc3c2C)n1	none | Jurkat NFkB conf inactive
COc1ccc(N(S(=O)(=O)c2ccccc2)S(=O)(=O)c2ccccc2)c(N)c1	Jurkat NFkB inh 51 | Jurkat NFkB conf inactive
O=c1c2ccccc2oc2cc(NCCCn3ccnc3)ccc12	none | Jurkat NFkB conf inactive
CC(=O)N(CCc1ccccc1C)Cc1cc2cc3c(cc2[nH]c1=O)OCO3	none
CCn1cc(C(=O)NP(=O)(Nc2ccc(C)cc2)Nc2ccc(C)cc2)c2ccccc21	none
Cc1noc(C)c1NC(=O)Nc1cccc2c1O[C@H](CN(C)S(=O)(=O)c1ccccc1)[C@@H](C)CN([C@H](C)CO)C2=O	none
COC(=O)c1c(-c2ccccc2)csc1NC(=O)c1ccco1	none | Jurkat NFkB conf inactive
CC(=O)OCC(=O)C1CCC2C3CC=C4CC(O)CCC4(C)C3CCC12C (stereo not drawn)	none
COc1ccccc1N1CCN(S(=O)(=O)c2ccc(-c3cnc(C4CC4)o3)cc2)CC1	none
COC(=O)CNC(=O)CN(c1ccc(OC)cc1OC)S(=O)(=O)c1ccccc1	none
c1ccc2c(c1)nc1n2CCC1	none (no result: Jurkat NFkB inh, 697 NFkB inh)
O=C(c1ccc2nc[nH]c2c1)N1CCN(c2cccc(C(F)(F)F)c2)CC1	none
Cc1ccc2[nH]c3c(c2c1)CCCC3C(N)=O (stereo not drawn)	none
COc1ccc2c(c1OC)C(=O)N(c1cccc(C(F)(F)F)c1)C2	none | Jurkat NFkB conf inactive
Cn1c(CCNC(=O)c2cccs2)n[nH]c1=S	none
Cc1ccc(/C=C/c2ccc(N(C)C)cc2)[n+](C)c1	Gli-Sufu block 84.7, Jurkat NFkB inh 68.5 | Jurkat NFkB conf inactive
COC(=O)CSc1nc2ccc(C)cc2cc1C#N	none | Jurkat NFkB conf inactive
COC(=O)CSc1nc2cc(OC)ccc2cc1C#N	none | Jurkat NFkB conf inactive
CCOC(=O)c1[nH]c2c(c1C)C(=O)CC(c1ccc(F)cc1)C2 (stereo not drawn)	Jurkat NFkB inh 63.9 | Jurkat NFkB conf 58.3
CC(C)c1nnc(NC(=O)CS(=O)(=O)Cc2ccccc2)s1	none
CCCc1[nH]nc2c1C(/C(C)=C/c1ccccc1)C(C#N)=C(N)O2 (stereo not drawn)	none
CCCCNC(=S)Nc1ccc(-c2nc3ccc(C)cc3s2)cc1	none
Cc1ccc2nc(N/C(=N/S(=O)(=O)c3ccc(F)cc3)c3ccccc3)sc2c1	none
COC(=O)c1c(-c2ccc(SC)cc2)sc2ccc(OC)cc12	none | Jurkat NFkB conf inactive
N#Cc1c(N2CCCC(O)C2)nc(N)c2c(N)nc3c(c12)CC(=O)N3C12CC3CC(CC(C3)C1)C2 (stereo not drawn)	Jurkat NFkB inh 84.9 | Jurkat NFkB conf inactive
Oc1ccc(CN2CCCCC2)nc1-c1ccccc1	none
Cc1nc2ccc(C(=O)N3c4ccccc4CC3C)cc2s1 (stereo not drawn)	Jurkat NFkB inh 55 | Jurkat NFkB conf inactive
Cc1ccc(NC(=O)C2CCN(S(=O)(=O)c3ccc4c(c3)oc(=O)n4C)CC2)cc1	none
N#CCCn1cc(C=C(C#N)C#N)c(-c2ccc(Cl)cc2)n1	none
Cc1ccc(-n2cc(C(=O)c3ccc(F)cc3)nn2)cc1Cl	none | Jurkat NFkB conf inactive
CCCC(=NCCc1c(C)[nH]c2ccccc12)C1=C(O)CC(c2ccccc2)CC1=O (stereo not drawn)	Jurkat NFkB inh 54 | Jurkat NFkB conf inactive
COCC(C)n1c(C)cc(C(=O)CN2C(=O)NC(Cc3c[nH]c4ccccc34)C2=O)c1C (stereo not drawn)	none
COc1ccc(Cn2c(SCc3ccc(C)cc3)nc3cc(OC)c(OC)cc3c2=N)cc1Cl	Jurkat NFkB inh 64, TRPM1 prom inh 105, LMP1 NFkB inh 90 | Jurkat NFkB conf 63
COc1cc(NC(=O)N2CCNC2=O)cc(C(=O)Nc2cccc(C(F)(F)F)c2)c1	Jurkat NFkB inh 67 | Jurkat NFkB conf 51
CC1(C)CC(=O)c2c(O)cc(OCC(=O)Nc3ccc(S(N)(=O)=O)cc3)cc2O1	none
O=C(N/N=C/C(Cl)=C\c1ccccc1)c1cccs1	none (no result: Shn3 3UTR inh) | Jurkat NFkB conf inactive
COC(=O)c1c(NC(=O)c2ccc([N+](=O)[O-])o2)sc2c1CCN(C(C)C)C2	Jurkat NFkB inh 66, TRPM1 prom inh 63 | Jurkat NFkB conf inactive
CCOC(=O)CSC1=C(C#N)C(c2ccc(C)o2)CC(=O)N1 (stereo not drawn)	Jurkat NFkB inh 58 | Jurkat NFkB conf inactive
COc1ccc(S(=O)(=O)Nc2ccccn2)cc1	none
CNC[C@@H](CC1CCCCC1)NC[C@H](CC(C)C)NCCc1cccc(C(F)(F)F)c1	Jurkat NFkB inh 86, TRPM1 prom inh 100 | Jurkat NFkB conf inactive
COc1ccc(S(=O)(=O)N2CCOCC2)cc1NC(=O)CSc1ncccn1	none
COc1cccc(CN(CC2CCCO2)C(=O)c2cc3ccccc3oc2=O)c1 (stereo not drawn)	none
COc1cc(-c2noc(C)c2C#Cc2nccn2C)cc(OC)c1OC	none
